Consider 20 compounds from PubChem BioAssay (NCI).

Assay [1] in a line: NCI Yeast Anticancer Drug Screen. Data for the rad50 strain (AID 155).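 Also: 0% = growth of vehicle-only cultures of the same strain.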 The settings on record: S. cerevisiae rad50 strain growth inhibition; at 50.0 µM; stronger effect = higher value. The essentials:
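Genetically altered yeast (DNA repair pathway); compound treatment; growth inhibition vs vehicle ctrl.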

The nature of assay [2]: NCI Yeast Anticancer Drug Screen. Data for the mec2-1 strain (AID 157). The settings on record: S. cerevisiae mec2-1 strain, at 50.0 µM, stronger effect = higher value. The essentials: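 Cells of the genetically defined mec2-1 yeast strain are incubated with test compound. Inhibition of growth is calculated against vehicle-treated controls.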
The nature of assay [3]: NCI Yeast Anticancer Drug Screen. Data for the sgs1 mgt1 strain (AID 161).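 Also: 0% = growth of cultures given vehicle only.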 Conditions: S. cerevisiae sgs1 mgt1 strain, at 50.0 µM, stronger effect = higher value. The essentials: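 Test agents were incubated with a DNA-repair-mutant yeast strain. Growth was then read and compared against vehicle-treated controls.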
The nature of assay [4]: NCI Yeast Anticancer Drug Screen. Data for the cln2 rad14 strain (AID 165).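 Also: 0% = growth equal to vehicle treated cultures.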 Conditions: S. cerevisiae cln2 rad14 strain, at 50.0 µM, stronger effect = higher value. The essentials: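 The screen exposed genetically defined yeast (cln2 rad14) to test compounds and scored growth inhibition relative to vehicle-treated controls.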
Assay [5] can be described thus: NCI Yeast Anticancer Drug Screen. Data for the bub3 strain (AID 167). The settings on record: S. cerevisiae bub3 mutant strain, at 50.0 µM, stronger effect = higher value. In outline:
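Yeast carrying a defined mutation is treated with each compound, and growth is compared with that of vehicle-exposed cells to give inhibition.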

A short description of assay [6]: NCI Yeast Anticancer Drug Screen. Data for the mlh1 rad18 strain (AID 175). The settings on record: S. cerevisiae mlh1 rad18 strain growth inhibition; at 50.0 µM; stronger effect = higher value. In outline:
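Compound-treated yeast growth, normalised to vehicle controls. Strain bears defined DNA repair mutations.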

The panel holds about 79,000 compounds, 15% with a hit somewhere; the sample as a whole holds those more often. A number with no mark means an inactive call. Active and inactive are the calls of the source. Rule as the data show it: active = growth inhibition above about 70%; inactive = the rest.

As for `CCOC(=O)c1ccccc1C(=O)OCC`, the growth inhibition in assay [1] is 6.25%; in assay [2], -2.65%; in assay [3], -9.6%; in assay [4], 6.1%; in assay [5], -0.05%; in assay [6], 10.9%.
For the compound `O=C(N/N=C/c1cc(Cl)cc(Cl)c1[O-])c1ccccc1O.O=C(N/N=C/c1cc(Cl)cc(Cl)c1[O-])c1ccccc1O.[Ni+2]`, the growth inhibition in assay [1] was -8.75%; in assay [2] it was -15.8%; in assay [3], -14.8%; in assay [4], -41.2%; in assay [5], 6.9%; in assay [6], -17.1%.
In the case of `COc1ccc2c(c1O)CN1CCc3cc4c(cc3C1C2)OCO4` (stereo not given), the growth inhibition is 40.5% in assay [1]; 22.1% in assay [2]; 28.6% in assay [3]; 25.9% in assay [4]; 43.2% in assay [5]; 19.9% in assay [6].
Consider `CC1(c2cccc(N(CCCl)CCCl)c2)NC(=O)NC1=O` (stereo not given), for which the growth inhibition in assay [1] was 25.1%; in assay [2] it was 27.4%; in assay [3], 13.2%; in assay [4], 3.9%; in assay [5], 19.9%; in assay [6], 40.4%.
`CC(I)C(N)=O` (stereo not given): the growth inhibition is -16.6% in assay [1]; -19.7% in assay [2]; -19.5% in assay [3]; -4.15% in assay [4]; -4% in assay [5]; -17% in assay [6].
Turning to `O=NNc1cccnc1`, the growth inhibition is -1.05% in assay [1]; -17.1% in assay [2]; -2.35% in assay [3]; 4.45% in assay [4]; -4.8% in assay [5]; -38% in assay [6].
`C=CCn1nnc(N)n1`: the growth inhibition in assay [1] is -11.8%; in assay [2], 7.15%; in assay [3], -21.8%; in assay [4], 19.5%; in assay [5], 8.35%; in assay [6], -2.25%.
Consider `COc1ccc2c(c1)C13CCCCC1C(C2)[N+](C)([O-])CC3` (stereo not given), for which the growth inhibition in assay [1] is -6.8%; in assay [2], -19.1%; in assay [3], 6.35%; in assay [4], -38.1%; in assay [5], -10.9%; in assay [6], 4.95%.
With `CCOP(=O)(OCC)C(N)Cc1c[nH]c2ccccc12` (stereo not given), the growth inhibition is 13.9% in assay [1]; -5.85% in assay [2]; -16.8% in assay [3]; 16.4% in assay [4]; 11.6% in assay [5]; 4.9% in assay [6].
Consider `Cc1ccc(NN=O)nc1`, for which the growth inhibition in assay [1] is -13.9%; in assay [2] it was 3.15%; in assay [3] it was -3.9%; in assay [4], 15.2%; in assay [5], -10.6%; in assay [6], -13.8%.
`NC1CC=C(COC(=O)C(O)(c2ccccc2)C2CC2)CC1` (stereo not given): the growth inhibition in assay [1] was -12.9%; in assay [2], -14.7%; in assay [3], -23.6%; in assay [4], 3.65%; in assay [5] it was -7.4%; in assay [6], -31.4%.
On to `CCC(Br)(CC)C(=O)NC(N)=O`, for which the growth inhibition in assay [1] is 13.1%; in assay [2], -23.8%; in assay [3], -13.9%; in assay [4] it was -16.4%; in assay [5], -10.8%; in assay [6] it was -6.05%.
As for `CCCCOP(=O)(/C=C/c1cccs1)OCCCC`, the growth inhibition in assay [1] is 81.2% (active); in assay [2], 37%; in assay [3], 79% (active); in assay [4] it was 7.95%; in assay [5], 61.5%; in assay [6], 37.1%.
`Oc1c(Cl)cccc1Cl`: the growth inhibition is -22.4% in assay [1]; -51.9% in assay [2]; -63% in assay [3]; -1.6% in assay [4]; -55.1% in assay [5]; 3.4% in assay [6].
For `O=NN1CCN(N=O)CC1`, the growth inhibition is 4.9% in assay [1]; -0.6% in assay [2]; 6.3% in assay [3]; 8.95% in assay [4]; -0.6% in assay [5]; 28.1% in assay [6].
With `O=C(NN=C1CCN(Cc2ccccc2)CC1)C(O)(c1ccccc1)c1ccccc1`, the growth inhibition in assay [1] is -13.6%; in assay [2] it was -5.5%; in assay [3], 13.8%; in assay [4] it was -8.5%; in assay [5] it was -14%; in assay [6] it was -0.65%.
On to `COc1ccc(C)cc1C(CC(=O)O)CC(=O)N(CCCl)CCCl` (stereo not given), for which the growth inhibition is 39.6% in assay [1]; -2.45% in assay [2]; 6.05% in assay [3]; 17.7% in assay [4]; -1.95% in assay [5]; 21.6% in assay [6].
Turning to `CO/C(=N/N1CC1C(F)(F)F)c1ccncc1` (stereo not given), the growth inhibition is -34.8% in assay [1]; 19.2% in assay [2]; -51.9% in assay [3]; 11.8% in assay [4]; 1.65% in assay [5]; 8% in assay [6].
With `C1CC[N+]2=C(C1)OCCC2`, the growth inhibition is 12.1% in assay [1]; -2.15% in assay [2]; 6.75% in assay [3]; -17.2% in assay [4]; -1.9% in assay [5]; 4.25% in assay [6].
In the case of `c1cc2n[se]nc2cc1-c1ccc2n[se]nc2c1`, the growth inhibition in assay [1] is 26.7%; in assay [2], -11.8%; in assay [3] it was -7.85%; in assay [4], -40.2%; in assay [5] it was -9.55%; in assay [6] it was -17.4%.
